# A number with no mark means an inactive call.
# Test system: Aedes aegypti larvae
# Experiment: larval motility relative to same well at 0 h (fraction); higher = more motile (less active compound), active = 0.4 or less
# Details: 10 µM
# Summary of the method: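 Compounds at 10 µM (1% v/v DMSO) were applied to about 10 Aedes aegypti larvae per well in 100 µL, with every plate including solvent and larvicide control wells. Motility movies were taken with INVAPP at 0, 2 and 24 h, and results are medians of three independent larval batches. Relative motility is each well's score expressed as a fraction of its own first score.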
Structure (SMILES),larval motility (2 h),larval motility (24 h)
O=C(N[C@H](Cc1cccc2ccccc12)C(=O)NCCc1c[nH]cn1)C1Cc2ccccc2C1,0.819,0.952
Cc1ncc([N+](=O)[O-])n1CC(O)CN1CCOCC1 (centres undefined),1.3,0.789
O=S(=O)(Nc1ccc(-n2cccc2)cc1)c1ccc(Cl)c(Cl)c1,1.06,0.808
CCCCCCC1c2ccc(O)cc2Oc2cc(O)ccc21,0.468,0.989
CC(=N)N1CC[C@H](SC2=C(C(=O)O)N3C(=O)[C@@H]([C@@H](C)O)[C@H]3C2)C1,1.05,0.809
CC1=C(/C=C/C(C)=C/C=C/C(C)=C/C(=O)Nc2ccc(O)cc2)C(C)(C)CCC1,0.95,0.595
c1cnc(NCc2ccc(CNc3ncccn3)cc2)nc1,1.23,0.598
O=C(Nc1ccccc1)N(Cc1cc(Br)ccc1O)c1ccc(F)cc1,0.646,1.02
COc1ccc(NC(=O)CC2Sc3ncnn3C2=O)cc1 (centres undefined),0.728,0.333 (active)
N#Cc1c(F)c(Cl)c(NCc2ccccc2)c(C#N)c1F,0.585,0.978
CCCCOC(=O)Nc1cc2nc(C3CCCCC3)[nH]c2cc1N(CC)CC,0.544,0.594
CC(=O)Nc1cc(NS(=O)(=O)c2ccc(Cl)cc2)cc2c(Cl)n[nH]c12,0.744,0.752
CC1CCc2c(N3CCC(O)CC3)c(F)cc3c(=O)c(C(=O)O)cn1c23 (centres undefined),1.3,0.744
C=CCc1cc(Cc2cnc(N)nc2N)cc(OC)c1O,1.05,1.18
O=C(/C=C\n1cnc(-c2cc(C(F)(F)F)cc(C(F)(F)F)c2)n1)NNc1ccccn1,1.12,1.17
COc1cc(Cc2cc(N)nc(N)n2)cc(OC)c1OC,0.774,1.44
O=C(Nc1ncc(Cc2cccc3ccccc23)s1)C1CCCCC1,1.07,1.56
Nc1nnc(-c2ccc(Cl)cc2)s1,0.916,0.877
CCOc1ccc(C(=O)NCCc2ccccc2)cc1,1.05,0.979
O=C(/C=C/n1cnc(-c2cc(C(F)(F)F)cc(C(F)(F)F)c2)n1)NNc1cnccn1,0.908,1
CC(C)Nc1nc2cc(Cl)c(Cl)cc2n1[C@H]1O[C@@H](CO)[C@H](O)[C@@H]1O,1.1,0.602
Cc1nc2ccc(Oc3ccccc3)cc2c2c1CCN2CCc1ccccc1,0.607,0.774
CCCCC(CC)CNC(=N)NC(=N)NCCCCCCNC(=N)NC(=N)NCC(CC)CCCC (centres undefined),0.646,1.07

Structure (SMILES),larval motility (2 h),larval motility (24 h)
CCc1oc2ccccc2c1C(=O)c1ccc(O)cc1,1.07,1.17
CCCNc1ccc(S(=O)(=O)Nc2cc(C)on2)cc1,0.414,0.825
Nc1ccc(-c2nc3cc(C(F)(F)F)ccc3n2C23CC4CC(CC(C4)C2)C3)cc1,1.1,1.22
Nc1ccc2oc(=O)ccc2c1I,0.518,0.509
COc1ccc(CNC(=O)C2CCN([C@H](C)c3cccc4ccccc34)CC2)cc1,0.771,0.922
Nc1nc(=O)c(Br)c(-c2cccc(Cl)c2)[nH]1,0.895,0.972
CCC(C)(C)c1ccc(CC(C)CN2C[C@@H](C)O[C@@H](C)C2)cc1 (some centres undefined),0.895,0.765
CCc1ccccc1OCCN1CCCCCC1,1.18,1.21
Cc1c(OCC(F)(F)F)ccnc1CS(=O)c1nc2ccccc2[nH]1 (centres undefined),1.17,1.38
Cn1c2ccccc2c(=O)c2c(O)cccc21,1.15,1.13
COc1nc2ccc(Br)cc2cc1[C@@H](c1ccccc1)[C@@](O)(CCN(C)C)c1cccc2ccccc12,0.838,0.679
CC1(C)Cc2c(C#N)c(SCCc3ccccc3)nc(N3CCOCC3)c2CO1,0.485,1.28
Cc1[nH]c2ccccc2c1CC(=O)N[C@@H](Cc1ccccc1)C(=O)N(C)c1ccccc1,0.963,1.03
Cc1ccc(Oc2ccccc2-c2csc(NC3=NCCCN3)n2)c(C)c1,0.774,0.786
NC(=O)c1ccccc1NC(=O)c1ccc(C(=O)Nc2ccccc2C(N)=O)cc1,0.724,0.755
CC[C@H](CO)Nc1nc(NCc2ccccc2)c2ncn(C(C)C)c2n1,0.799,0.755
CC(C)(C)c1ccc(C(Cn2cccc(C(F)(F)F)c2=O)NC2Cc3ccccc3C2)cc1 (centres undefined),0.686,0.846
CCOC(=O)/C=C/[C@H](C[C@@H]1CCNC1=O)NC(=O)[C@H](CC)n1cccc(NC(=O)c2cc(C)on2)c1=O,1.27,0.871
N[C@H](CCC(=O)N[C@@H](Cc1c[nH]c2ccccc12)C(=O)O)C(=O)O,0.936,0.838
Oc1cccc(C(Nc2nccs2)c2ccc3cccnc3c2O)c1 (centres undefined),1.09,0.912
CC(=O)Oc1ccccc1C(=O)Nc1ncc([N+](=O)[O-])s1,1.58,0.824
OB1OCc2c1ccc(Cl)c2F,0.987,1.19
Fc1ccc(-c2nc(-c3c[nH]c4ccc(Br)cc34)[nH]c2-c2ccc(F)cc2)cc1,0.737,0.9

Structure (SMILES),larval motility (2 h),larval motility (24 h)
CCc1nc2ccccn2c1C(=O)NCc1ccccc1,1.39,0.997
CN1CCN(c2ccc3[nH]c(-c4ccc5[nH]c(-c6ccc(O)cc6)nc5c4)nc3c2)CC1,0.732,1.11
O=C(NN1C(=O)[C@@H]2C3C=CC([C@H]4C[C@@H]34)[C@@H]2C1=O)c1ccc(C(F)(F)F)cc1,0.844,0.599
O=S(=O)(NCB(O)O)c1cc2c(Cl)ccc(Cl)c2s1,0.568,0.742
c1ccc(-c2nnc3c4ccccc4c(N4CCNCC4)nn23)cc1,0.808,1.34
O=C(N[C@H](CCS)C(=O)N[C@H](Cc1ccccc1)C(=O)O)c1cc2ccccc2[nH]1,1.47,1.56
Clc1ccc(Cn2c(CN3CCCC3)nc3ccccc32)cc1,1.09,1.28
CCC[C@H](NC(=O)[C@@H]1[C@H]2CCC[C@H]2CN1C(=O)[C@@H](NC(=O)[C@@H](NC(=O)c1cnccn1)C1CCCCC1)C(C)(C)C)C(=O)C(=O)NC1CC1,0.881,0.577
CCc1cc(Nc2cc(=O)n(CCN3CCN(C(=O)c4ccccc4)CC3)c(=O)[nH]2)ccc1C,1.11,1.07
Cc1ccc(N2CCC(CCOc3ccc(S(C)(=O)=O)cc3)CC2)nn1,0.943,0.683
C=CCN(C(=O)OCc1ccc([N+](=O)[O-])cc1)C1CCN(CC[C@](C)(CN(C)S(=O)(=O)c2ccccc2)c2ccccc2)CC1,0.847,0.852
CCC(CC)[C@H](NC(C)=O)[C@@H]1[C@H](O)[C@@H](C(=O)O)C[C@H]1NC(=N)N,0.729,1.91
CC(C)Oc1ccc(-c2nc(-c3cccc4c3CC[C@@H]4NCCO)no2)cc1C#N,1.2,1.25
CCN(CC)CCn1c(=N)n(CC(O)COc2ccc(Cl)cc2Cl)c2ccccc21 (centres undefined),0.783,0.86
O=S(=O)(Nc1cccc2cccnc12)c1ccccc1,0.587,0.61
NC(=O)c1[nH]c2ccc(S(N)(=O)=O)cc2c1-c1ccccc1,0.832,1.05
Cn1cncc1[C@@](N)(c1ccc(Cl)cc1)c1ccc2c(c1)c(-c1cccc(Cl)c1)cc(=O)n2C,0.645,0.876
CONC(=N)c1ccc(-c2ccc(-c3ccc(C(=N)NOC)cc3)o2)cc1,0.699,2.2
COc1ccc2nc(-c3ccccc3)cc(O)c2c1,1.08,0.908
CCOCc1nc2c(N)nc3ccccc3c2n1CC(C)(C)O,1.09,0.906
CC[C@@]1(O)C(=O)OCc2c1cc1n(c2=O)Cc2cc3c(CN(C)C)c(O)ccc3nc2-1,0.831,0.876
